High-throughput results deposited in PubChem BioAssay by National Center for Advancing Translational Sciences (NCATS).
DT40 TDP1 no CPT: qHTS for Inhibitors of human tyrosyl-DNA phosphodiesterase 1 (TDP1): qHTS in cells in absence of CPT; DT40 Tdp1-/- hTDP1 cells, no CPT, ATP luminescence, 48 h; Potency, µM (titrated, usually from 46.2 µM), hits mostly inhibitors; 420,000 compounds, 15% hits; also: nearly all actives have a fitted effect of over 55% in size
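Luminescent ATP content (CellTiter-Glo) served as the growth readout. Knockout chicken DT40 cells expressing human TDP1 were exposed to compounds without camptothecin for a minimum 48 hr at 37 °C.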
TDP1 cell CPT: growth inhibition of DT40 Tdp1-/-;hTDP1 cells with camptothecin (screen for TDP1 inhibitors). chicken DT40 Tdp1-/-;hTDP1 cells + 20 nM CPT, ATP luminescence, 48 h. Potency, µM (highest dose often 46.2 µM), usual class: inhibitors. 420,000 compounds, 12% hits. AID 686979; also: nearly all actives have a fitted effect of over 55% in size
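Chicken DT40 Tdp1-/- cells stably complemented with human TDP1 were seeded at 400 cells/well in medium containing 20 nM camptothecin, exposed to pin-transferred compounds, and grown at 37 °C for at least 48 hr. Viability was read as ATP luminescence.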
TDP1 block: inhibitors of human tyrosyl-DNA phosphodiesterase TDP1. Q9NUW8. recombinant TDP1, AlphaScreen DNA substrate cleavage. Potency, µM (top dose mostly 130 µM), hits mostly inhibitors. 350,000 compounds, 0.28% hits. AID 485290; also: nearly all actives have a fitted effect of over 40% in size
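Tdp1 1 nM final; 15 min RT w/ cpd; substrate 15 nM, 5 min; beads 10 ug/ml, 10 min; AlphaScreen read. Neg ctrl: no enzyme.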
ClpP mod: qHTS Assay for Activators of ClpP; purified B. subtilis ClpP, FRET peptide cleavage, 20 min; Potency, µM (series often up to 57.5 µM); 340,000 compounds, 1.9% hits; active = well fitted falling curve with a large enough effect; inconclusive = small, poorly fitted or top-dose-only effect; inactive = no such curve, though single readings can be large or run the other way; also: the source files actives as falling curves though it sought activators and does not explain the sign; nearly all actives have a fitted effect of over 65% in size
Target sequence (P80244 whole entry, looked up): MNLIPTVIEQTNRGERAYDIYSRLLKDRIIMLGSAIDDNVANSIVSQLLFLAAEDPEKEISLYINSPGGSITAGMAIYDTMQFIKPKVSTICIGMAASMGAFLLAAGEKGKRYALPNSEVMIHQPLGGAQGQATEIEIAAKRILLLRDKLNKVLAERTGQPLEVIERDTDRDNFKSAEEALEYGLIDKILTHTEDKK
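Buffer: 100 mM Tris/HCl pH8, 100 mM KCl, 0.05% low protease BSA, 2.5% glycerol, 0.01% Tween-20. ClpP 10 microg/mL final; 20 min RT; delta FRET normalized to ADEP and DMSO controls.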
Of the large screens only hits and unclear results are named; the others gave an inactive call. Sampled rows, rich in hits. Any-hit rate of the full collection: about 17%. Unless noted, calls follow the shape of the dose curve; as a rule, active = well fitted curve in the direction sought with a large enough effect; inconclusive = small, poorly fitted or top-dose-only effect, or another doubt; inactive = no such curve, though single readings can be large; an effect the other way counts as inactive or inconclusive.

COc1ccccc1N1CCN(C(=O)c2cc3cc(Cl)ccc3[nH]2)CC1	DT40 TDP1 no CPT 18µM, TDP1 cell CPT 16µM
Cc1ccc(C(=O)OCC(=O)NCc2ccc3c(c2)OCO3)o1	none (no result: ClpP mod)
Cc1cc(NC(=O)CSC2=NS(=O)(=O)c3ccccc3N2)no1	none
Nc1nc(-c2cc(O)ccc2[N+](=O)[O-])cc(-c2ccccc2)c1[N+](=O)[O-]	DT40 TDP1 no CPT 8.2µM, TDP1 cell CPT 7.31µM (no result: ClpP mod)
O=C(CSc1nc(=O)n2ccccc2n1)N1CCN(c2ccccc2)CC1	DT40 TDP1 no CPT inconclusive (no result: ClpP mod)
COc1cc(C(=O)OC2CC[C@]3(C)C4CCC5[C@]6(O)CC(O)[C@]7(O)C(CN8CC(C)CCC8[C@]7(C)O)[C@]6(O)C[C@@]53O[C@]24O)cc(OC)c1OC (some centres undefined)	none (no result: ClpP mod)
CCn1c(=O)c2cc(C(=O)Nc3cccc(C(F)(F)F)c3)sc2c2ccccc21	DT40 TDP1 no CPT 9.2µM, TDP1 cell CPT 7.3µM
COc1ccccc1NC(=O)C1=C(C)Nc2nc(SCc3ccccc3)nn2C1c1cccnc1 (centres undefined)	DT40 TDP1 no CPT inconclusive, TDP1 cell CPT 21µM
O=[N+]([O-])c1ccc(Sc2nnnn2-c2ccccc2)c(Cl)c1	DT40 TDP1 no CPT 21µM, TDP1 cell CPT inconclusive
O=c1ccc2c([nH]1)CCCCCCCCCC2	none (no result: TDP1 block)
CCOc1cccc(C(=O)Nc2ccc(N3CCCC3)cc2)c1	DT40 TDP1 no CPT 16µM (no result: TDP1 block, ClpP mod)
Cc1cc(C)c2cc(C#N)c(SCC(=O)NCc3ccco3)nc2c1	DT40 TDP1 no CPT 18µM, TDP1 cell CPT 18µM
CC(=O)c1ccc(Sc2nnnn2-c2ccccc2)c([N+](=O)[O-])c1	DT40 TDP1 no CPT 2.3µM, TDP1 cell CPT 2.6µM
O=C(NCCCN1CCN(c2ccc(F)cc2)CC1)C1CCCN(c2ncnc3c2nc2n3CCCCC2)C1 (centres undefined)	DT40 TDP1 no CPT 8.2µM, TDP1 cell CPT inconclusive (no result: ClpP mod)
CN(C)c1ccc(NC(=O)c2cccc([N+](=O)[O-])c2)c2ccccc12	DT40 TDP1 no CPT inconclusive (no result: TDP1 block, ClpP mod)
CCOC(=O)C1=C(N)Oc2ccc(Br)cc2C1C(C#N)C(=O)OCC (centres undefined)	none (no result: ClpP mod)
CCc1nc2c(OCCOc3ccc(F)cc3)cccn2c1N(C)C(=O)CC(C)C	DT40 TDP1 no CPT 10µM, TDP1 cell CPT 16µM (no result: TDP1 block)
CC(C)c1cccc(C(C)C)c1OCCCCCN1CCOCC1	DT40 TDP1 no CPT inconclusive, TDP1 cell CPT inconclusive (no result: TDP1 block)
O=C(COC(=O)c1ccccc1-n1cnnn1)c1ccc(Br)cc1	ClpP mod 15.8µM (no result: TDP1 block)
CCSC1(SCC)N=C(N)C2(C#N)C(c3ccc(F)cc3)C12C#N (centres undefined)	DT40 TDP1 no CPT 21µM, TDP1 cell CPT inconclusive
COC(=O)c1ccc(OC(=O)C23CCC(C)(C(=O)O2)C3(C)C)cc1 (centres undefined)	none
Cc1cccc(CN2CCN([C@@H](c3ccccc3)c3ccc(Cl)cc3)CC2)c1	none (no result: DT40 TDP1 no CPT, TDP1 cell CPT, ClpP mod)
Cc1cccc(-n2c(CCc3ccccc3)nnc2SCC(=O)c2ccccc2)c1	DT40 TDP1 no CPT 9.2µM, TDP1 cell CPT 9.2µM
CCc1nc2c(OCc3ccc(F)c(F)c3)cccn2c1N(C)C(=O)CC(C)C	DT40 TDP1 no CPT inconclusive, TDP1 cell CPT inconclusive (no result: TDP1 block)
Cc1ccccc1Nc1cc(C(=O)NC2CCCCC2)c2ccccc2n1	DT40 TDP1 no CPT 21µM, TDP1 cell CPT inconclusive
O=C(O)c1ccc(-n2ncc3c2/C(=C\c2cccc([N+](=O)[O-])c2)CC3)cc1	DT40 TDP1 no CPT inconclusive, TDP1 cell CPT inconclusive (no result: TDP1 block)
Cc1ccc2c(CC(=O)Nc3cc(C(F)(F)F)ccc3Cl)coc2c1C	none
CCC1CC=CC2C1C(=O)N(Cc1ccccc1)C2c1ccoc1 (centres undefined)	none (no result: DT40 TDP1 no CPT, TDP1 cell CPT, ClpP mod)
O=C(NCc1ccco1)c1ccc(C(=O)NCc2ccco2)cc1	none (no result: TDP1 block)
CC1CCC(C(C)C)C(=O)/C1=C/c1ccc(N)cc1 (centres undefined)	DT40 TDP1 no CPT 13µM, TDP1 cell CPT 15µM (no result: TDP1 block)
O=C1C(=C(c2ccccc2)N2CCOCC2)Cc2ccccc21	DT40 TDP1 no CPT 0.82µM, TDP1 cell CPT 1.16µM (no result: TDP1 block)
N#CC1=C(N)NC(SCc2ccc(Br)cc2)=C(C#N)C12CCCCC2	DT40 TDP1 no CPT inconclusive, TDP1 cell CPT inconclusive
COc1cc(C(CCN2CCOCC2)c2c(OC)cc(OC)c3ccc(=O)oc23)cc(OC)c1OC (centres undefined)	none (no result: DT40 TDP1 no CPT, TDP1 cell CPT, ClpP mod)
COc1ccc(S(=O)(=O)N2CC=C(C(=O)NC3CCCC3)CC2)cc1	DT40 TDP1 no CPT inconclusive, TDP1 cell CPT inconclusive
O=C(NC1(Cc2ccccc2)CCN(CCCc2ccccc2)C1=O)c1ccccc1 (centres undefined)	DT40 TDP1 no CPT 1.2µM, TDP1 cell CPT 0.65µM
O=C(c1ccc(OC2CCN(Cc3ccc(F)cc3)CC2)cc1)N1CCCC1	none
COc1ccccc1NC(=O)Nc1ccc(F)c(F)c1	DT40 TDP1 no CPT inconclusive (no result: ClpP mod)
CN1CCc2c(sc(/N=C/c3c[nH]c4ccccc34)c2C(N)=O)C1	DT40 TDP1 no CPT 16.4µM, TDP1 block inconclusive
CC(=O)N/C(=C/c1ccc2c(c1)OCO2)C(=O)NC(Cc1ccccc1)C(=O)O (centres undefined)	ClpP mod 31.6µM (no result: TDP1 block)
O=c1[nH]cccc1-c1nc2ccccc2n1Cc1ccccc1F	DT40 TDP1 no CPT 29µM, TDP1 cell CPT 21µM (no result: TDP1 block)
COC(=O)c1sccc1-c1ccc(C(=O)Nc2ccccc2)o1	DT40 TDP1 no CPT inconclusive, TDP1 cell CPT inconclusive
CCN1C/C(=C\c2cccc([N+](=O)[O-])c2)C(=O)/C(=C/c2cccc([N+](=O)[O-])c2)C1	DT40 TDP1 no CPT 0.92µM, TDP1 cell CPT 0.651µM
Cc1cccc(N(CC(=O)N/N=C/c2ccc(C(=O)O)cc2)S(=O)(=O)c2ccccc2)c1C	DT40 TDP1 no CPT inconclusive (no result: TDP1 block)
CCCNC(=O)c1cc(C2CCCCN2C(=O)c2ccc(NC(C)=O)cc2)on1 (centres undefined)	none (no result: TDP1 block)
COc1cc(C(=O)Nc2ccc(Cl)c(C(F)(F)F)c2)cc(OC)c1OC	DT40 TDP1 no CPT 23µM, TDP1 cell CPT 15µM
Cc1ccc(NC(=S)NCCc2c[nH]c3ccccc23)c(C)c1	DT40 TDP1 no CPT 21µM, TDP1 cell CPT 13µM
CC(C)c1nc(SCC(=O)Nc2nccs2)c2ccccc2n1	none (no result: ClpP mod)
C#C[C@]1(OC(C)=O)CCC2C3CCC4=CC(=O)CCC4C3CC[C@]21C (some centres undefined)	DT40 TDP1 no CPT 16µM, TDP1 cell CPT 0.21µM (no result: ClpP mod)
COc1cccc(Nc2nc(-c3ccccc3)c3cc(C)ccc3n2)c1	DT40 TDP1 no CPT inconclusive, TDP1 cell CPT 7.31µM
Cc1ccc(-c2cc(N)n(-c3ccc(C)cc3)n2)cc1	DT40 TDP1 no CPT inconclusive, TDP1 cell CPT inconclusive
Oc1ccc(/C=N/Nc2ncc(Br)cn2)c(O)c1	DT40 TDP1 no CPT 7.3µM, TDP1 cell CPT 7.3µM
CCCCNC(=O)C1(C)CCCCN1C(=O)c1ccc2sccc2c1 (centres undefined)	DT40 TDP1 no CPT 16µM, TDP1 cell CPT inconclusive (no result: TDP1 block)
CC(C)N(C(=O)[C@H]1C[C@H](CC(=O)NCC23CC4CC(CC(C4)C2)C3)C(=O)N2CCc3c([nH]c4cc(-c5ccco5)ccc34)[C@]12C)C(C)C	DT40 TDP1 no CPT inconclusive, TDP1 cell CPT inconclusive
